HCV inhibitor: inhibitors of hepatitis C virus infection. Huh7.5.1 HCVcc-Cre infection, luciferase reporter, 44 h. Potency, µM (series often up to 41.8 µM), for the others: at the highest dose activity change, negative = inhibition, usual class: inhibitors. 340,000 tested, 3.4% active. AID 651820; active means well fitted inhibition curve with a large enough effect; inconclusive means small, poorly fitted or top-dose-only effect, or another doubt; inactive means no such curve, though single readings can be large or run the other way; further: potency means the concentration at half of the fitted maximal effect
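Infectious HCV cell culture screen: compound-treated cells (1,000/well, pre-plated 4 h) are infected with HCVcc-Cre at roughly 0.5 moi and grown 44 h. Infection is quantified by luciferase signal after 15 min substrate incubation at room temperature.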
Vaccinia mCherry: inhibitors of vaccinia virus infection (mCherry reporter signal); Vaccinia virus mCherry reporter infection, fluorescence; Potency, µM (doses to about 36.5 µM), inactives show top-dose activity change, negative = inhibition, most hits filed as inhibitors; 310,000 tested, 0.63% active; calls by dose curve; tested in A549 cells; further: potency means the concentration at half of the fitted maximal effect; nearly all actives have a fitted effect of over 35% in size
HCMV antiviral: blocks human cytomegalovirus replication. activity change, negative = inhibition, % at 57.5 µM. 410,000 tested, 4.5% active. HFF cells, HCMV-luciferase reporter, 72 h; hits give low values; in the data active means activity change below about -60%; inconclusive means no clear call, values can overlap the other calls; inactive means above about -39%
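Inhibition of viral replication was scored as loss of reporter luminescence in HFFs infected with HCMV-luciferase (MOI 1 PFU/cell) for 72 h; compounds tested at 2 doses, normalized to buffer and Salinomycin controls.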
Marburg entry inh: Marburg virus entry inhibition | Marburg virus pseudotyped entry inhibition, cell reporter | Potency, µM (titrated, usually from 37.8 µM), for the others: at the top dose activity change, negative = inhibition, hits mostly inhibitors | 300,000 tested, 1.8% active; calls by dose curve; tested in HEK293 cells; further: potency means the concentration at half of the fitted maximal effect
Vaccinia Venus: inhibitors of vaccinia virus (Venus reporter); Potency, µM (series often up to 36.5 µM), for inactives: at the highest dose activity change, negative = inhibition, actives largely listed as inhibitors; Vaccinia virus Venus reporter expression, fluorescence; AID 720580; 330,000 tested, 0.46% active; calls by dose curve; tested in A549 cells; further: potency means the concentration at half of the fitted maximal effect; nearly all actives have a fitted effect of over 30% in size
Lassa entry inh: blocks Lassa virus binding to or entry into cells; 300,000 tested, 1.2% active; Lassa virus pseudotype entry inhibition, cell reporter; Potency, µM (doses to about 37.9 µM), without a hit: at the highest dose activity change, negative = inhibition, usual class: inhibitors; calls by dose curve; tested in HEK293 cells; further: potency means the concentration at half of the fitted maximal effect; nearly all actives have a fitted effect of over 50% in size
An asterisk follows results filed as active; i = inactive; ? = inconclusive; · = not tested or not shown; [ ] = dose if it differs, or a comment. Hits are enriched below; roughly 7.8% of the tested compounds scored in any of these assays. On the % scale 0 is the no-effect control and ±100 the full control effect.

SMILES	HCV inhibitor	Vaccinia mCherry	HCMV antiviral	Marburg entry inh	Vaccinia Venus	Lassa entry inh
COc1cccc(NC(=O)CSC2=Nc3ccccc3C3=NC(CCC(=O)NCCc4ccccc4)C(=O)N23)c1 (stereo unspecified)	·	?	-68*	·	?	-10%[46.1 µM]
O=[N+]([O-])c1cccc(-c2csc(Nc3ccccc3)n2)c1	1.6µM*	?	23	?	?	?
Cc1c(C(=O)NCc2cccc(F)c2)sc2ncnc(NCC3CCCO3)c12 (stereo unspecified)	·	-9%	·	·	8%	·
Cc1cccn2c(=O)c3cc(C(=O)NCCN4CCOCC4)c(=N)n(CCN4CCOCC4)c3nc12	-11%	-18%	12	?	-17%	-1%
CCCn1c(SCC(=O)Nc2cc(Cl)ccc2OC)n[nH]c1=O	10µM*	·	39	-6%	-10%	-4%
CCOC(=O)c1sc(NC(=O)CSc2nc3ccccc3o2)c(C(=O)OCC)c1C	7%	i	37	?	-14%	24%
Cc1cc(C)cc(NC(=O)Nc2cc(-c3ccccc3)nn2C)c1	1%	0%	-69*	22%[46.1 µM]	0%	4%[46.1 µM]
CCOc1ccc(NC(=S)N(CCc2c(C)[nH]c3ccc(C)cc23)Cc2ccco2)cc1	11µM*	i	?	?	-14%	?
Cc1cccc(NC(=S)N/N=C/c2c[nH]c3ccccc23)c1	10µM*	?	5	?	?	?
COc1ccc(S[C@]2(c3nc(-c4cccnc4)no3)CC(=O)N[C@@H]2c2ccc(OC)cc2)cc1	·	·	24	·	·	·
O=C(NCc1ccc2c(c1)OCO2)c1ccc2c(c1)N(Cc1ccccc1F)C(=O)c1ccccc1S2	·	3%	-8	·	-1%	?
CN1CCN(S(=O)(=O)c2cnc(Cl)c(Br)c2)CC1	?	13µM*	27	?	?	-2%
CN(C)c1ccc(C(=S)Nc2ccccc2)cc1	5%	?	-65*	14µM*	-28%	?
COc1cccc(C2c3c(-c4ccccc4O)n[nH]c3C(=O)N2CCc2ccc(OC)c(OC)c2)c1 (stereo unspecified)	·	-16%	-26	7.1µM*	-13%	?
COc1ccccc1NCC(O)COc1ccc(C(C)(C)C)cc1 (stereo unspecified)	?	-21%	-15	?	-25%	-10%
CCOc1ccc(-n2c(=O)c3c4c(sc3n(CC(=O)NC(C)CC)c2=O)CCC4)cc1 (stereo unspecified)	·	-6%	9	?	-7%	1%[46.1 µM]
COc1ccc(C(=O)COc2nc(C)cc(C)c2C#N)cc1	?	·	-64*	?	·	-4%
CCn1ncc(C2=NOC(C(=O)Nc3c(C)nn(Cc4ccc(F)cc4)c3C)C2)c1C (stereo unspecified)	?	i	-61*	·	-12%	·
CCc1cc(=O)oc2cc(C)cc(OC(C)C(=O)NC3CCN(Cc4ccccc4)CC3)c12 (stereo unspecified)	13µM*	-8%	-10	?	-12%	-23%[46.1 µM]
O=C(NC1CC(=O)N(c2cccc(F)c2)C1)C1CCCC1 (stereo unspecified)	·	-7%	-9	·	-13%	3%[46.1 µM]
O=C(CSc1nnc(-c2ccncc2)o1)NCc1ccccc1	-4%	i	-90*	1%	-8%	-2%
CC(C)n1ncc2c(C(=O)N3CCN(c4ccc(F)cc4)CC3)cc(-c3ccccc3)nc21	-10%	·	-70*	·	·	·
O=C(NCCc1ccc(Cl)cc1)c1ccc(CS(=O)(=O)c2ccc(Cl)cc2)o1	·	-18%	-20	·	-14%	-32%[46.1 µM]
COc1ccc(/C(N)=N/OC(=O)c2c(-c3ccccc3Cl)noc2C)cc1OC	13µM*	-11%	-79*	?	?	?
COc1ccc(-c2csc(N(CCCN(C)C)C(=O)c3cc(OC)c(OC)c(OC)c3)n2)cc1	-6%	·	-23	·	·	·
SMILES	HCV inhibitor	Vaccinia mCherry	HCMV antiviral	Marburg entry inh	Vaccinia Venus	Lassa entry inh
COc1ccc(-c2c([C@H]3[C@H]4C=CC[C@@H](C)[C@@H]4C(=O)N3Cc3ccccc3)ccc3ccccc23)cc1OC	?	-26%	-84*	·	?	·
Cc1cccc(N(C)S(=O)(=O)c2ccc(-c3cnc(C4CC4)o3)cc2)c1	?	·	-98*	·	·	·
N=c1n(CCN2CCCCC2)c2ccccc2n1CC(O)COc1ccc(Cl)cc1Cl (stereo unspecified)	·	-12%[7.34 µM]	-99*	5.6µM*	-8%[7.34 µM]	?
CCCc1c(-c2ccccc2)ncn1Cc1ccccc1OC	·	-10%	-17	·	2%	·
COc1cc(OC)c(NS(=O)(=O)c2ccc(Cl)c(C(=O)OC(C)C(=O)N3CCCC3)c2)cc1Cl (stereo unspecified)	?	-12%	-64*	?	?	-18%
Cc1ccc(NC(=O)C(Cc2ccccc2)n2cccc2)c(C)c1 (stereo unspecified)	·	-9%	-12	10%[46.1 µM]	-12%	·
CN1Cc2sccc2C(c2ccc(O)c(O)c2)C1 (stereo unspecified)	·	·	·	16%	·	-8%
CCCN(CC1CC1)c1cc2c(c3c1ccn3C)C1CCC2C1 (stereo unspecified)	·	i	-62*	3.1µM*	-1%	·
Clc1ccccc1C(c1ccccc1)(c1ccccc1)n1ccnc1	?	-24%	-70*	16µM*	-15%	6.5µM*
COc1ccc(-c2noc(CSc3nnc(Cc4ccccc4)n3-c3cccc(C)c3)n2)cc1OC	?	-13%	?	?	-28%	?
CC1(C)CC(=O)C2=C(C1)NC(SCC(=O)Nc1ccccc1)=C(C#N)C2c1ccco1 (stereo unspecified)	-11%	-13%	?	14µM*	-11%	?
CCOC(=O)CSc1nnc(Cc2ccc(OC)cc2)n1-c1ccccc1	4%	·	-109*	7%	·	2%
Cc1ccc2c(CN(Cc3ccccc3)Cc3ccccc3)cc(=O)oc2c1	·	i	0	?	-6%	·
Cc1cccc(NC(=O)c2ccc(F)c(S(=O)(=O)N3CCC4(CC3)OCCO4)c2)c1	?	-19%	-7	·	-19%	7%[46.1 µM]
Cc1ccccc1NC(=O)c1ccc(F)c(S(=O)(=O)N2CCN(c3ccccn3)CC2)c1	?	·	?	-6%	·	?
COc1ccc(Cl)cc1NC(=O)CN1CCC(NC(=O)C2CC2)CC1	-17%	0%	-77*	?	-16%	-21%
COC(=O)c1cc(CNC(=O)c2ccc3ncccc3c2)cc(NC(=O)c2ccccc2Cl)c1	·	-1%	·	·	-6%	·
